Paper PMC4336329 (PLoS ONE, 2015)
Among all 310,000 compounds or so, about 14,000 (4.5%) showed an effect of 50% or more. Effects have a minus sign here. For the sample, strong results were picked, then their nearest neighbours and some compounds at random.

These molecules were tested against human ether-à-go-go-related gene (hERG) potassium channel (human, UniProt Q12809) (assay: primary screen, population patch clamp on CHO cells stably expressing hERG; higher = less effect of the substance).
human ether-à-go-go-related gene (hERG) potassium channel, sequence (Q12809 whole entry, looked up): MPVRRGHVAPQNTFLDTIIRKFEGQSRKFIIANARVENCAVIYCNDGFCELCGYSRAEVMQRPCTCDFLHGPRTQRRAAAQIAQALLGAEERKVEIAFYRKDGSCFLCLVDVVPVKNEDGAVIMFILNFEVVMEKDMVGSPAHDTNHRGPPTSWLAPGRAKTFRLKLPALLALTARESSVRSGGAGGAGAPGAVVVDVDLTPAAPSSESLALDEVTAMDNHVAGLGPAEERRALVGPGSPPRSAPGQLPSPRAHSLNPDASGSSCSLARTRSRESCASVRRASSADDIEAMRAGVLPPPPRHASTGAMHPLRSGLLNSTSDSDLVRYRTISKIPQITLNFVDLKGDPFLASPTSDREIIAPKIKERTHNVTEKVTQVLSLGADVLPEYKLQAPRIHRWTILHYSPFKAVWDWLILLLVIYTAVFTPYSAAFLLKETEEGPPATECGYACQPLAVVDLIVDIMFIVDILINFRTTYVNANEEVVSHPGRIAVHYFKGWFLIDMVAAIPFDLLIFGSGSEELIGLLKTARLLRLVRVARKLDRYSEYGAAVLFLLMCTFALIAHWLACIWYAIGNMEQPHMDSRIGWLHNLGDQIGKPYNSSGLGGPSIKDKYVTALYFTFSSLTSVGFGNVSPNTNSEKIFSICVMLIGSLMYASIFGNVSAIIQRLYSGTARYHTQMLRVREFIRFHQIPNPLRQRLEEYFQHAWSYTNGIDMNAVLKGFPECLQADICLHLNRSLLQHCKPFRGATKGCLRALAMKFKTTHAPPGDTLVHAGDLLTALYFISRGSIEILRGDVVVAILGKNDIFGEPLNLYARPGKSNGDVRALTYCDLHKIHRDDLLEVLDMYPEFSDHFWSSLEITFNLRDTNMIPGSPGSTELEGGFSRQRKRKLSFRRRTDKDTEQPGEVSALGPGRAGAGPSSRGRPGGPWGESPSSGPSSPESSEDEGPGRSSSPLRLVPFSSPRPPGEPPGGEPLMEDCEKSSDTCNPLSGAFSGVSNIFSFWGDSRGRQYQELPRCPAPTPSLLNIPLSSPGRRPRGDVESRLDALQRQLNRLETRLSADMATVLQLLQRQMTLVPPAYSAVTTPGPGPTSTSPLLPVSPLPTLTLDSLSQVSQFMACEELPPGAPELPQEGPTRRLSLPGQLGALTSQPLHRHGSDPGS
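Further: peak tail current of the secondary pulse compared with the same well before compound.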

Structure (SMILES)	hERG current change (%, negative = inhibition) at 10uM
CCc1nc(N2CCCCC2)c2oc3ccccc3c2n1.Cl	6.57%
CCn1c(CCNC(=O)c2ccc(C)cc2)nnc1SCc1ccc(Cl)c(Cl)c1	-45.7%
O=C(NCCc1nc2ccccc2[nH]1)c1ccc([N+](=O)[O-])cc1	-56.8%
CCc1c(C)nc2ncnn2c1Nc1ccc(C#N)c(Cl)c1	-50.6%
CCC(=O)Oc1cccc(C(=O)Nc2cccc(NC(=O)c3ccco3)c2)c1	-1.06%
COCCNC(=O)c1cc2ncc(Br)cn2n1	5.41%
O=C(NCCCN1CCOCC1)/C(=C/c1ccco1)NC(=O)c1ccccc1	1.44%
Cc1cccc(-n2ncc3c2CCCC3NC(=O)C2CCOCC2)c1C (stereo not shown)	6.59%
CC(C)C(C(=O)Nc1ccc(S(=O)(=O)N2CCOCC2)cc1)N1C(=O)c2ccccc2C1=O (stereo not shown)	-16.2%
CCN(CC)S(=O)(=O)c1ccc2c(c1)nc(CCC(=O)OCC(=O)Nc1cc(OC)cc(OC)c1)n2C	-48.5%
CCCCP(=O)(CCCC)Cc1ccccc1	15.3%
Cc1ccc(SCc2nc3ccccc3n2CC(=O)Nc2ccc(Cl)cc2)cc1	-8.31%
CCOCCCNC(=O)c1ccc(NC(=O)C2=CSCCO2)cc1	15.4%
CN(CC(=O)Nc1ccccc1Cl)C(=O)COC(=O)Cc1ccc(F)cc1	1.33%
CC(=O)Nc1ccc(OCC(O)CNC2CCCC2)cc1.Cl (stereo not shown)	6.24%
C=CCn1c(NCc2ccco2)nc2ccccc21	-8.07%
CCC(COC)NCc1cn(-c2ccc(F)cc2F)nc1-c1ccccc1C (stereo not shown)	-18%
Cn1ncc(Br)c1C(=O)N/N=C/c1cccc(OC2CSC2)c1	-8.23%
O=C(C1COc2ccccc2O1)N1CCN(c2nc3c(F)cc(F)cc3s2)CC1 (stereo not shown)	-16.6%
S=c1nc(C2CCCCC2)n(-c2ccccc2)[nH]1	15.6%
CN(C)S(=O)(=O)c1ccc(C(=O)N2CC(=O)Nc3ccc(F)cc3C2c2ccc(F)cc2)cc1 (stereo not shown)	-21%
CC(=O)Nc1ccc(NC(=O)CSc2nnc(-c3ccco3)o2)cc1	7.81%

Structure (SMILES)	hERG current change (%, negative = inhibition) at 10uM
O=C(COc1ccc([N+](=O)[O-])cc1)NCCc1nc2ccccc2[nH]1	-56.7%
O=C1N=C(N2CCN(Cc3ccccc3)CC2)S/C1=C/c1cccs1	-41.1%
O=c1oc2c3c4c(cc2c2c1CCC2)OCCN4CCC3	-0.13%
CCOP(=O)(OCC)C(NC(=O)Nc1cccc(Cl)c1)C(N)=O (stereo not shown)	8.47%
CCN1CCN(c2nc3c(c(=O)[nH]c(=O)n3C)n2Cc2ccccc2)CC1	-27.7%
CCCCCn1c(=N)n(CC(O)COc2ccccc2OC)c2ccccc21.Cl (stereo not shown)	-81.1%
NSc1nc(N)c2nc(-c3ccccc3)c(-c3ccccc3)nc2n1	4.96%
Cc1ncc(CN2CCN(Cc3ccc(F)cc3)C(CCO)C2)s1 (stereo not shown)	9.56%
O=C(NNC(=O)c1ccc([N+](=O)[O-])cc1)c1ccc(F)cc1	6.25%
CN(CCc1ccccc1)C1CCCN(C(=O)Cn2cccn2)C1 (stereo not shown)	-1.49%
Fc1ccc(-n2cc(CNCCc3ccncc3)c(-c3ccccc3Cl)n2)cc1	-75.2%
Cc1cc(Cl)ccc1OCC(=O)N1C(C)CCCC1C (stereo not shown)	-6.46%
Cn1ccnc1SCC(=O)c1cc2ccccc2o1	4.65%
CCOc1ccc(NCc2cccn2-c2nnc(N3CCC(C(=O)NCCCN4CC(C)CC(C)C4)CC3)s2)cc1 (stereo not shown)	-66.2%
O=C(c1ccco1)N1CCN(C(=O)c2sccc2-c2ccccc2)CC1	-8.12%
O=C1CCC(CCC(=O)N2CCCC(C(=O)c3ccc4c5c(cccc35)CC4)C2)=NN1 (stereo not shown)	-54.4%
CN1CCN(C(=O)/C(=C/c2cn(S(=O)(=O)N(C)C)c3ccccc23)NC(=O)c2ccccc2Cl)CC1	20.2%
CCOc1ccccc1OCC(=O)Nc1cc(S(=O)(=O)N2CCCCC2)ccc1OC	-16%
CN(CC(=O)Nc1c(Cl)cccc1Cl)C(=O)C1CCN(C(=O)Nc2ccccc2)CC1	11.5%
O=C(NS(=O)(=O)Nc1ccc(Cl)cc1)c1c[nH]c2ccccc12	23.2%
CCC1=C/C(=C/c2sc3ccccc3[n+]2CC)CC(C)(C)C1.[I-]	11.5%
CC(C)(C)C(=O)N1CCN(c2ccc([N+](=O)[O-])c(NCc3cccnc3)c2)CC1	-29.3%

Structure (SMILES)	hERG current change (%, negative = inhibition) at 10uM
COc1cccc(C(=O)Nc2ccc3nc(N4CCOCC4)cc(C)c3c2)c1	-55%
Cc1ccc(C)c(C(=O)CCC(=O)Nc2cccnc2)c1	7.26%
O=C(COC(=O)c1cccnc1Cl)Nc1cc(S(=O)(=O)N2CCCCC2)ccc1Cl	-18.9%
CCOC(=O)C1(Cc2ccccc2)CCCN(C(=O)c2cnn(CC)c2)C1 (stereo not shown)	10.1%
CS(=O)(=O)N1CCN(C(=O)Cc2ccc(Br)cc2)CC1	-1.44%
COc1ccc(C(=O)/C=C/Nc2ccc(S(=O)(=O)Nc3cc(OC)nc(OC)n3)cc2)c(OC)c1	19.4%
O=C(CNC(=O)c1ccccc1Cl)OCC(=O)N1CCc2ccccc21	-10.5%
COCCN(CCOC)c1nc(-c2ccc(C)cc2)nc2ccccc12.Cl	-65.4%
O=C(Nc1ccc(N2CCN(C(=O)c3ccccc3)CC2)cc1)c1cccnc1	-1.77%
COc1ccccc1C1NC(=O)NC(C)=C1C(=O)OC1CCCCC1 (stereo not shown)	6.66%
CC1Oc2ccccc2N(CC(=O)N(Cc2ccccc2)Cc2ccccn2)C1=O (stereo not shown)	0.288%
CCOC(=O)c1ccc(CNC(=O)c2cc(COc3ccccc3SC)on2)o1	1.07%
CC(=O)c1cc2c(cc1NC(=O)CCc1c(C)nc3ncnn3c1C)OCO2	-10.1%
O=C(c1ccco1)N1CCN(c2ncnc3c(-c4ccccc4)nsc23)CC1	-14.2%
CC(Nc1nc(-c2ccccc2)nc2ccccc12)c1ccccc1 (stereo not shown)	3.47%
O=C(c1ccco1)N1CCN(C2CC(=O)N(c3ccc4c(c3)OCO4)C2=O)CC1 (stereo not shown)	-16.8%
CC(=O)N1CCN(Cc2ccc(Br)s2)CC1	-2.46%
CCc1nc2c(sc3nc4c(cc32)COC(C)(C)C4)c(=O)n1CCN(CC)CC	-38.1%
CC(=O)N1CCC(N(CCN2CCOCC2)C(=S)Nc2c(C)cccc2C)CC1	8.51%
CC12CN(C(=S)Nc3ccccc3)CC(C)(CN(C(=S)Nc3ccccc3)C1)C2=O	10.3%
O=C(O)c1cccc2c1C(=O)c1cc(Br)ccc1S2(=O)=O	20.2%
ON1C2CCCCC2N(O)C1c1ccccc1F (stereo not shown)	16.7%

Structure (SMILES)	hERG current change (%, negative = inhibition) at 10uM
Br.N=c1n(CCc2ccccc2)c2ccccc2n1Cc1ccccc1F	-62.6%
O=C(O)C(=O)O.O=C(c1cccs1)N1CCN(C2CCCCC2)CC1	-32.4%
CCN1CCN(c2nc3sc4c(c3c(=O)n2-c2ccc(OC)cc2)CCCCC4)CC1	-60.3%
Cc1ccc(C(=O)N[C@H](C(=O)OCC(=O)NC2CCS(=O)(=O)C2)C(C)C)cc1 (stereo partly shown)	11.6%
CN1CCN(CCN2CCn3c2nc2ccccc23)CC1.Cl	-7.38%
CCS(=O)(=O)N1CCN(Cc2ccc([N+](=O)[O-])cc2)CC1.O=C(O)C(=O)O	-44.4%
Cc1sc2ncn(CC(=O)N3CCN(c4ccccn4)CC3)c(=O)c2c1S(=O)(=O)N1CCCCC1	-36.7%
Cc1nc2c3cc(Cl)ccc3n(CCN3CCOCC3)c2s1	-52.2%
COc1ccc(NC(=O)c2cc3c(=O)n4ccccc4nc3n2C)cc1OC	13.7%
Cc1ccc(C(C)NC(=O)Cc2cccs2)c(C)c1 (stereo not shown)	-9.26%
CCc1noc(C)c1C(=O)Nc1cc(S(=O)(=O)N2CCOCC2)ccc1OC(C)C	-45.1%
NC1=NC(=O)/C(=C/c2ccccc2OS(=O)(=O)c2ccccc2)S1	5.2%
CCC(=O)c1ccc(OCC(O)Cn2nc(C)c(Br)c2C)cc1 (stereo not shown)	-97.8%
Cl.Clc1ccc(CN2C3=NCCN3c3ccccc32)cc1	-69.5%
Cc1ccc(Cl)cc1NC(=O)CN1CCN(S(=O)(=O)N2CCC(C)CC2)CC1	-41.3%
O=C(CSc1ccc2nnc(-c3ccccn3)n2n1)Nc1ccc2c(c1)OCCO2	-40.6%
CCn1c(SCC(=O)Nc2ccc(C)cc2)nc2nc3c(cc2c1=O)CCCC3	-43.6%
O=C(/C=C/c1ccccc1)NC1CC2CCCC(C1)N2Cc1ccccc1 (stereo not shown)	-69.7%
Cn1cc(CN2CCC(C(O)c3cccs3)CC2)c(-c2ccccc2F)n1 (stereo not shown)	-21.5%
COc1ccc(-c2noc(CCC(=O)N3CCN(Cc4ccccc4)CC3)n2)cc1	-32.8%
CCOC(=O)C1CCN(C(=S)NC2CCCC2)CC1	0.997%
Cc1ccc(C(=O)N/C(=C\c2cccs2)C(=O)NCCCn2ccnc2)cc1C	-61%
